This is one part of a sample in which hits are shown more often than they occur.
nsP2pro primary: inhibitors of chikungunya virus nsP2 protease; Potency, µM (doses to about 24.9 µM), for inactives: at the highest dose activity change, negative = inhibition, actives largely listed as inhibitors; FRET peptide cleavage, nsP2pro, fluorescence 1 h; hit rate 1.1% among 31,000; Q8JUX6; AID 1964107; also: nearly all actives have a fitted effect of over 60% in size
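FRET cleavage of 2.5 uM peptide 2 by 150 nM CHIKV protease domain at pH 8.0 (Tris, Tween 20). Compounds at 7 concentrations (up to 25 uM) preincubated 15 min. Fluorescence read after 1 h at room temperature.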
CHIKV nsP2 cell: inhibits CHIKV nsP2 protease in cells. shares compounds with nsP2pro primary. cell-based CHIKV nsP2 protease reporter assay. Potency, µM (titrated, usually from 51.1 µM), for the others: at the highest dose activity change, negative = inhibition, usual class: inhibitors. hit rate 10% among 450; also: nearly all actives have a fitted effect of over 70% in size
NSP2 full ctr: selectivity test for CHIKV nsP2 protease inhibitors: full-length NSP2; Full-length CHIKV NSP2 protease enzymatic counterscreen; AID 1964101; hit rate 39% among 410; shares compounds with nsP2pro primary; Potency, µM (highest dose often 50.7 µM), for the others: at the top dose activity change, negative = inhibition, actives largely listed as inhibitors; also: nearly all actives have a fitted effect of over 65% in size
Furin counter: human furin inhibition, counterscreen for nsP2pro inhibitors; shares compounds with nsP2pro primary; Recombinant human furin enzymatic counterscreen, fluorogenic substrate; Potency, µM (top dose mostly 50.6 µM), inactives show at the highest dose activity change, negative = inhibition, usual class: inhibitors; hit rate 6% among 410; AID 1964102
nsP2 NS23 pep: selectivity test for CHIKV nsP2 protease inhibitors: endogenous NS2/3 peptide; shares compounds with nsP2pro primary; Purified CHIKV nsP2 protease, endogenous NS2/3 peptide cleavage; hit rate 34% among 410; Potency, µM (titrated, usually from 51 µM), for inactives: top-dose activity change, negative = inhibition, usual class: inhibitors; also: nearly all actives have a fitted effect of over 55% in size
Papain counter: selectivity counter-screen for CHIKV nsP2 protease inhibitors: papain; shares compounds with nsP2pro primary; purified papain protease activity, enzymatic inhibition; Potency, µM (highest dose often 51 µM), for the others: at the highest dose activity change, negative = inhibition, hits mostly inhibitors; hit rate 5% among 410; AID 1964104
Target sequence (P00784 whole entry, looked up): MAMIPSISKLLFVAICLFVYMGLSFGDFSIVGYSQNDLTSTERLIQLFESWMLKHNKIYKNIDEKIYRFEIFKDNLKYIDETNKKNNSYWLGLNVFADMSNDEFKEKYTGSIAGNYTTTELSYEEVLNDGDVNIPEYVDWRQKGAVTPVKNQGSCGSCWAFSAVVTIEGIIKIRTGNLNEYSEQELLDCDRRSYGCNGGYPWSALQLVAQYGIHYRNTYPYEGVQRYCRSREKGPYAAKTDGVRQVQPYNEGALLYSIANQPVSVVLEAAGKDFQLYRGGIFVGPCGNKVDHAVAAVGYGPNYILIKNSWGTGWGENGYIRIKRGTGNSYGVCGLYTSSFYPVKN
nsP2pro conf qHTS: confirmation of CHIKV nsP2 protease inhibitors | shares compounds with nsP2pro primary | CHIKV nsP2 protease enzymatic activity, qHTS | Potency, µM (doses to about 25.5 µM), for inactives: at the highest dose activity change, negative = inhibition, usual class: inhibitors | hit rate 43% among 410 | AID 1964105; also: nearly all actives have a fitted effect of over 75% in size
HCV NS3 counter: selectivity counter-screen for CHIKV nsP2 protease inhibitors: HCV NS3/4A | shares compounds with nsP2pro primary | HCV NS3/4A protease biochemical counterscreen | Potency, µM (titrated, usually from 50.9 µM), hits mostly inhibitors | hit rate 20% among 410; also: nearly all actives have a fitted effect of over 55% in size
Numbers without * were called inactive; ! = a repeat was not active; [ ] = dose if it differs, or a comment. Calls follow the shape of the full dose curve. % is scaled to controls: 0 for no effect and ±100 for the full control effect; potency is read from the fitted curve at half-maximal effect.

What do the screens show for `O=C(c1ccncc1)N1CCCC(Cc2noc(-c3cnccn3)n2)C1` (stereo unspecified)?
nsP2pro primary: -3%

Results for COc1ccc(CN2COc3ccc4c(oc(=O)c5ccccc54)c3C2)cc1OC ?
nsP2pro primary: -28%

How did COc1ccc2nc(-c3ccccc3OCc3ccccc3)sc2c1 do in these assays?
nsP2pro primary: 0%

How did CCOc1ccccc1NC(=O)C1=C(C)Nc2ncnn2C1c1sccc1C (stereo unspecified) do in these assays?
nsP2pro primary: -15%

What do the screens show for `O=C(C1CCCC1)N1CC2(CCN(Cc3ccc(Cl)cc3)C2)Cc2ccccc21` (stereo unspecified)?
nsP2pro primary: -2%

What do the screens show for `O=C(NCC1CC1)C1CCc2nnc(-c3ccccn3)n21` (stereo unspecified)?
nsP2pro primary: -9%[39.2 µM]

What do the screens show for `COc1ccc(NC(=O)/C=C\C(=O)N(c2ccc(C(C)C)cc2)C(C(=O)NCc2ccco2)c2ccc(F)cc2)cc1` (stereo unspecified)?
nsP2pro primary: -19%

Results for Cc1cccc(-c2noc([C@@H]3Cc4nc[nH]c4CN3C(=O)NC3CCCCC3)n2)c1 ?
nsP2pro primary: 0.63µM*; CHIKV nsP2 cell: 51%; NSP2 full ctr: 5.3µM*; Furin counter: -3%; nsP2 NS23 pep: 7.5µM*; Papain counter: -12%; nsP2pro conf qHTS: 2.1µM*; HCV NS3 counter: inactive

How did COC(=O)CCCCC(CCSS/C(CCO)=C(\C)N(C=O)Cc1cnc(C)nc1N)SC(C)=O (stereo unspecified) do in these assays?
nsP2pro primary: 8%

How did COc1ccc(-c2ccc(NS(=O)(=O)c3ccccc3)cc2)nn1 do in these assays?
nsP2pro primary: -2%

How did CNc1nc2c(s1)C(c1ccc(Cl)cc1)CC(=O)N2 (stereo unspecified) do in these assays?
nsP2pro primary: 3.2µM*; CHIKV nsP2 cell: 46%; NSP2 full ctr: 2.9µM*; Furin counter: -10%; nsP2 NS23 pep: 8.2µM*; Papain counter: 23%; nsP2pro conf qHTS: 5.7µM*; HCV NS3 counter: inactive

What do the screens show for `Cc1ccsc1CN(C)c1ncnc2ccc(-c3ccc(CO)o3)cc12`?
nsP2pro primary: 10µM*; CHIKV nsP2 cell: 26µM*; NSP2 full ctr: inconclusive; Furin counter: -9%; nsP2 NS23 pep: inconclusive; Papain counter: -8%; nsP2pro conf qHTS: 3%; HCV NS3 counter: 23µM*

What do the screens show for `CC1C2=CC(=O)OC2(O)CC2C1CCC1C(C)(C)CCC(O)C21C` (stereo unspecified)?
nsP2pro primary: -1%

What do the screens show for `Cc1cc(-c2nc(Nc3ccc(F)c(F)c3)c3ccccc3n2)cc(C)n1`?
nsP2pro primary: inactive

Results for CN(Cc1cccc(N2CCN(C(c3ccccc3)c3ccccc3)CC2)c1)[S+](C)(=O)[O-] ?
nsP2pro primary: -10%

What do the screens show for `CN(CCc1cnc[nH]1)c1ncnc2ccc(-c3ccc4c(c3)OCO4)cc12`?
nsP2pro primary: inactive

How did COc1ccc(-c2ccc3nc(-c4ccc(F)c(F)c4)oc3c2)c(OC)c1OC do in these assays?
nsP2pro primary: -1%

What do the screens show for `CCn1ccnc1CNC(=O)c1cc(OC)ccc1OC1CCN(C(=O)C2CC2)CC1`?
nsP2pro primary: inactive

Results for N#Cc1cccc(NC(=O)Nc2nnc(-c3ccncc3)s2)c1 ?
nsP2pro primary: 1%

Results for CCCc1ccc(OCC(=O)N(Cc2nc(-c3cccnc3)no2)C(C)C)cc1 ?
nsP2pro primary: 3%

Results for O=C1CC2(CCN(C(=O)C3CCCN3C(=O)c3ccc(Cl)nc3)CC2)Oc2ccccc2N1 (stereo unspecified) ?
nsP2pro primary: -6%

How did O=C1c2cccc(O)c2C(=O)c2c(O)cc(CO)cc21 do in these assays?
nsP2pro primary: inconclusive; CHIKV nsP2 cell: -9%; NSP2 full ctr: -1%; Furin counter: -6%; nsP2 NS23 pep: -13%; Papain counter: -13%; nsP2pro conf qHTS: 10%; HCV NS3 counter: inactive

What do the screens show for `Cc1ccccc1C(=O)Nc1ccc(NC(=O)c2cccs2)cc1`?
nsP2pro primary: 18%

What do the screens show for `Cc1nn(CCC#N)c(C)c1[C@@H]1C=C[C@@H](NCc2ccc(C(C)C)cc2)C1`?
nsP2pro primary: inconclusive; CHIKV nsP2 cell: 137%; NSP2 full ctr: 6µM*; Furin counter: -12%; nsP2 NS23 pep: 17µM*; Papain counter: -8%; nsP2pro conf qHTS: 12µM*; HCV NS3 counter: 4.2µM*

What do the screens show for `CCOC(=O)c1cccc(CNc2ccc(N(C)C(=O)Nc3ccccc3)cc2)c1`?
nsP2pro primary: inconclusive; CHIKV nsP2 cell: inconclusive; NSP2 full ctr: -13%; Furin counter: -11%; nsP2 NS23 pep: -8%; Papain counter: inconclusive; nsP2pro conf qHTS: -3%; HCV NS3 counter: inactive

How did Cn1c(CCCC(=O)O)nc2cc(N(CCCl)CCCl)ccc21 do in these assays?
nsP2pro primary: 9.9µM*; CHIKV nsP2 cell: -9%; NSP2 full ctr: 16µM*; Furin counter: 5%; nsP2 NS23 pep: inconclusive; Papain counter: 253%; nsP2pro conf qHTS: 8µM*; HCV NS3 counter: inconclusive

How did O=C(NCC(F)(F)F)c1cc(C2CCN(C(=O)c3cc(-c4ccco4)[nH]n3)CC2)[nH]n1 do in these assays?
nsP2pro primary: 1.1µM*; CHIKV nsP2 cell: -12%

What do the screens show for `O[C@@H]1C[C@@H](c2nnc3n2CCN(C2CCCCC2)C3)N(Cc2cccnc2)C1`?
nsP2pro primary: -22%

How did CC1(C)OB(c2ccc(O)c3ncc(N4CCNCC4)cc23)OC1(C)C do in these assays?
nsP2pro primary: inactive

How did O=C(C1CCN(c2nc3ccccc3[nH]2)CC1)N1CCN(c2cccc(Cl)c2)CC1 do in these assays?
nsP2pro primary: 4%

How did CCCS(=O)(=O)Nc1ccc2n(c1=O)C[C@H]1C[C@@H]2CN(C(=O)c2ccc(-c3ccccc3)cc2)C1 do in these assays?
nsP2pro primary: inconclusive; CHIKV nsP2 cell: -2%; NSP2 full ctr: inconclusive; Furin counter: -8%; nsP2 NS23 pep: inconclusive; Papain counter: -8%; nsP2pro conf qHTS: -4%; HCV NS3 counter: inconclusive

What do the screens show for `CCC(C)C(=O)OC1CCC=C2C=CC(C)C(CCC3CC(O)CC(=O)O3)C21` (stereo unspecified)?
nsP2pro primary: inconclusive; CHIKV nsP2 cell: 37%; NSP2 full ctr: 7%; Furin counter: -5%; nsP2 NS23 pep: -11%; Papain counter: -24%; nsP2pro conf qHTS: -15%; HCV NS3 counter: inactive

Assay outcomes deposited in PubChem by National Center for Advancing Translational Sciences (NCATS).
